Consider 10 compounds from article PMC5540273 (PLoS ONE, 2017).

Among the test systems are PAK3; PAK4; PAK6; PAK7; PDGFRA; PDGFRB; PDPK1; PFTAIRE2; PHKG1; PHKG2; PIK3C2B; PIK3C2G; PIK3CA; PIK3CB; PIK3CD; PIK3CG.
Conditions in all cases: concentration: 1 μM, replicates: in singlicate; n = 1
A further experiment relates to T1, PCTK1.
T1 construct: gene CDK16

A further experiment concerns T2, PCTK2.
T2 construct: gene CDK17

The next experiment concerns T3, PCTK3.
T3 construct: gene CDK18

Another experiment has as its system T4, PFTK1.
T4 construct: gene CDK14
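Further: KINOMEscan kinase panel screen.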

With `COC(=O)C(Cc1ccccc1)NC(=O)NC1CCN(c2ccnc(Nc3ccc(F)cc3)n2)C1` (centres unmarked) [GSK1379714], the “%Inh” value in the experiment on PAK3 is recorded as 16%; in the experiment on PAK4, 0%; in the experiment with PAK6, 0%; in the experiment on PAK7, 7%; in the experiment on PCTK1 it was 5%; in the experiment on PCTK2 it was 9%. For the same compound, the “%Inh” value in the experiment with PCTK3 came out at 0%; in the experiment with PDGFRA, 7%; in the experiment on PDGFRB, 23%; in the experiment on PDPK1, 4%; in the experiment with PFTAIRE2, 14%; with PFTK1 it was 0%. For the same compound, the “%Inh” value is recorded as 2% with PHKG1; 0% in the experiment with PHKG2; 0% with PIK3C2B; 73% with PIK3C2G; 0% with PIK3CA; 0% in the experiment with PIK3CB. Moreover, the “%Inh” value was 27% in the experiment on PIK3CD and 1% in the experiment with PIK3CG.
As to `Cl.Cl.Cl.N#Cc1ccc(CCNc2nccc(-c3cccc(CN4CCNCC4)c3)n2)cc1` [GSK2137462], the “%Inh” value in the experiment with PAK3 worked out at 6%; in the experiment with PAK4 it was 0%; with PAK6 it was 8%; in the experiment on PAK7, 12%; in the experiment on PCTK1, 0%; in the experiment on PCTK2, 0%. In addition, the “%Inh” value was found to be 0% with PCTK3; 0% with PDGFRA; 34% in the experiment on PDGFRB; 8% in the experiment with PDPK1; 16% with PFTAIRE2; 14% in the experiment with PFTK1. Moreover, the “%Inh” value in the experiment with PHKG1 is on record as 25%; in the experiment on PHKG2, 23%; with PIK3C2B, 0%; in the experiment with PIK3C2G, 0%; in the experiment on PIK3CA, 1%; in the experiment on PIK3CB it was 13%. Moreover, the figures for the “%Inh” value in the experiment on PIK3CD and in the experiment with PIK3CG were 0% and 12%, respectively.
On to `CS(=O)(=O)CCNCc1nc(-c2ccc3ncnc(Nc4ccc5c(cnn5Cc5ccccc5)c4)c3c2)cs1.Cl.Cl` [GW569716], for which the “%Inh” value in the experiment on PAK3 came to 22%; in the experiment with PAK4, 0%; in the experiment on PAK6, 0%; with PAK7, 0%; in the experiment on PCTK1, 0%; with PCTK2, 0%. Besides, the “%Inh” value in the experiment on PCTK3 was 16%; in the experiment with PDGFRA, 0%; in the experiment with PDGFRB, 10%; in the experiment on PDPK1, 0%; in the experiment with PFTAIRE2 it was 0%; in the experiment on PFTK1, 6%. In addition, the “%Inh” value was 0% in the experiment on PHKG1; 0% in the experiment on PHKG2; 53% in the experiment on PIK3C2B; 0% in the experiment with PIK3C2G; 0% in the experiment on PIK3CA; 0% in the experiment with PIK3CB. For the same compound, the “%Inh” value in the experiment with PIK3CD was found to be 1%; with PIK3CG, 0%.
Take `Cc1ccccc1Cn1ccn2c(=O)cc(N3CCOCC3)nc12` [GSK2269905]: the “%Inh” value was 0% in the experiment on PAK3; 0% in the experiment on PAK4; 0% in the experiment on PAK6; 0% in the experiment with PAK7; 1% with PCTK1; 0% in the experiment on PCTK2. The “%Inh” value came out at 0% in the experiment on PCTK3; 0% with PDGFRA; 13% in the experiment on PDGFRB; 0% with PDPK1; 0% in the experiment with PFTAIRE2; 12% in the experiment on PFTK1. Moreover, the “%Inh” value with PHKG1 was found to be 0%; in the experiment with PHKG2, 0%; with PIK3C2B, 0%; in the experiment on PIK3C2G, 0%; with PIK3CA, 0%; in the experiment on PIK3CB, 99.9%. Moreover, the “%Inh” value came to 57% in the experiment with PIK3CD and 0% in the experiment with PIK3CG.
For `COc1ccc(Nc2nccc(N3CCC(NC(=O)C(C)c4ccc(Cl)cc4)C3)n2)cc1` (centres unmarked) [GSK1379735], the “%Inh” value is 71% with PAK3; 0% in the experiment with PAK4; 0% in the experiment with PAK6; 6% in the experiment with PAK7; 0% in the experiment with PCTK1; 10% in the experiment on PCTK2. Further, the “%Inh” value was determined as 9% with PCTK3; 0% in the experiment on PDGFRA; 34% in the experiment with PDGFRB; 4% in the experiment with PDPK1; 0% with PFTAIRE2; 28% in the experiment with PFTK1. Further, the “%Inh” value with PHKG1 worked out at 4%; in the experiment with PHKG2, 0%; in the experiment on PIK3C2B, 0%; in the experiment on PIK3C2G, 0%; with PIK3CA, 0%; with PIK3CB, 0%. For the same compound, the “%Inh” value in the experiment on PIK3CD and with PIK3CG was 0% throughout.
`COc1cccc(C2=C(Nc3cc(Cl)c(O)c(Cl)c3)C(=O)NC2=O)c1` [SB-390767]: the “%Inh” value was determined as 100% in the experiment on PAK3; 0% with PAK4; 0% in the experiment on PAK6; 0% in the experiment on PAK7; 2% with PCTK1; 0% in the experiment with PCTK2. The “%Inh” value turned out to be 0% in the experiment on PCTK3; 0% with PDGFRA; 0% with PDGFRB; 0% in the experiment on PDPK1; 8% in the experiment with PFTAIRE2; 0% in the experiment on PFTK1. Further, the “%Inh” value in the experiment on PHKG1, with PHKG2, with PIK3C2B, in the experiment on PIK3C2G, in the experiment on PIK3CA and in the experiment with PIK3CB was 0% in each case. Also, the “%Inh” value in the experiment with PIK3CD and in the experiment with PIK3CG was 0% each time.
Regarding `COC(=O)c1cccc(NC(=O)NC2CCN(c3ccnc(Nc4ccc(OC)cc4)n3)C2)c1` (centres unmarked) [GSK1379746], the “%Inh” value in the experiment with PAK3, in the experiment on PAK4, in the experiment on PAK6, in the experiment with PAK7, with PCTK1 and in the experiment on PCTK2 was 0% throughout. Further, the “%Inh” value with PCTK3 is on record as 0%; with PDGFRA, 0%; in the experiment with PDGFRB, 35%; in the experiment with PDPK1 it was 0%; in the experiment on PFTAIRE2 it was 10%; in the experiment on PFTK1, 27%. The “%Inh” value worked out at 19% in the experiment with PHKG1; 0% in the experiment on PHKG2; 20% with PIK3C2B; 0% in the experiment on PIK3C2G; 0% with PIK3CA; 0% in the experiment with PIK3CB. The “%Inh” value in the experiment with PIK3CD was 30%; with PIK3CG it was 0%.
Consider `COc1cc2ncnc(Nc3cccc(Br)c3)c2cc1OC.Cl` [GI230329], for which the “%Inh” value with PAK3 was 0%; with PAK4, 0%; in the experiment on PAK6, 0%; in the experiment on PAK7 it was 12%; with PCTK1, 0%; in the experiment on PCTK2, 0%. The “%Inh” value in the experiment on PCTK3 was 2%; with PDGFRA it was 0%; in the experiment on PDGFRB, 16%; in the experiment with PDPK1, 11%; with PFTAIRE2, 14%; in the experiment on PFTK1, 16%. The “%Inh” value in the experiment on PHKG1 was determined as 15%; in the experiment with PHKG2, 0%; in the experiment on PIK3C2B it was 8%; with PIK3C2G, 0%; in the experiment on PIK3CA it was 0%; in the experiment with PIK3CB, 2%. Also, the “%Inh” value with PIK3CD and in the experiment on PIK3CG was 0% each time.
As for `O=C1NC(=O)C(c2ccc(Cl)cc2)=C1Nc1ccc(O)cc1` [SB-340867], the “%Inh” value in the experiment on PAK3 worked out at 0%; with PAK4 it was 0%; in the experiment on PAK6 it was 0%; in the experiment with PAK7, 0%; with PCTK1, 0%; in the experiment with PCTK2, 4%. Further, the “%Inh” value with PCTK3 is recorded as 0%; in the experiment with PDGFRA, 0%; with PDGFRB it was 0%; in the experiment with PDPK1 it was 17%; in the experiment with PFTAIRE2, 13%; in the experiment with PFTK1, 0%. Further, the “%Inh” value in the experiment with PHKG1, in the experiment on PHKG2, with PIK3C2B, with PIK3C2G, in the experiment on PIK3CA and with PIK3CB was 0% in each case. In addition, the results for the “%Inh” value in the experiment on PIK3CD and with PIK3CG were 0% and 17%, respectively.
As for `CNC(=O)c1ccc(C)c(-n2c(C)cc(OCc3ccc(F)cc3F)c(Br)c2=O)c1`, the “%Inh” value with PAK3, in the experiment on PAK4, in the experiment with PAK6, in the experiment with PAK7, in the experiment on PCTK1 and in the experiment with PCTK2 was 0% each time. The “%Inh” value in the experiment on PCTK3 is on record as 0%; in the experiment with PDGFRA, 0%; with PDGFRB it was 0%; in the experiment with PDPK1 it was 0%; in the experiment with PFTAIRE2, 0%; with PFTK1, 8%. Also, the “%Inh” value is listed as 5% in the experiment with PHKG1; 0% with PHKG2; 0% in the experiment with PIK3C2B; 0% in the experiment on PIK3C2G; 0% in the experiment on PIK3CA; 0% in the experiment with PIK3CB. Besides, the “%Inh” value in the experiment on PIK3CD and in the experiment with PIK3CG was 0% in each case.
